Screening results: PubChem BioAssay, National Center for Advancing Translational Sciences (NCATS)
Only some compounds are listed: those with a hit (about 10% of all), similar ones and a draw of the others.
L3MBTL1 block – inhibitors of human L3MBTL1; Potency, µM (doses to about 57.1 µM), inactives show top-dose activity, negative = inhibition, most hits filed as inhibitors; 230,000 compounds, 0.66% hits; AlphaScreen L3MBTL1–H3K9me1 peptide binding; AID 485360; Q9Y468; further: on the % scale 0 is the no-effect control and ±100 the full control effect; nearly all actives have a fitted effect of over 60% in size
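L3MBTL1 50 nM + b-AHA-H3(1-15)K9me1 75 nM, 30 min RT; compound added, 30 min RT; streptavidin donor/Ni-chelate acceptor beads 10 ug/mL each final, 30 min RT dark; AlphaScreen read.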
BAZ2B inh – inhibitors of human BAZ2B bromodomain. AlphaScreen BAZ2B-H3K14Ac peptide displacement. Potency, µM (top dose mostly 114 µM), for inactives: at the top dose activity change, negative = inhibition, most hits filed as inhibitors. 360,000 compounds, 4.4% hits; further: on the % scale 0 is the no-effect control and ±100 the full control effect; nearly all actives have a fitted effect of over 60% in size
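BAZ2B (50 nM) with biotin-H3(5-23)K14Ac peptide (50 nM) in PBS pH 7.4, 0.01% Tween-20, preformed 30 min, then compound 30 min at room temperature; top concentration 110uM. AlphaScreen streptavidin donor/nickel chelate acceptor beads (10 ug/mL final), 20 min dark, signal read.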
G9a block – blocks human histone lysine methyltransferase G9a. G9a H3K9 monomethylation, AlphaScreen, 2 h. Potency, µM (titrated, usually from 102 µM), without a hit: at the highest dose activity, negative = inhibition, actives largely listed as inhibitors. 350,000 compounds, 8.8% hits. AID 504332; further: on the % scale 0 is the no-effect control and ±100 the full control effect; nearly all actives have a fitted effect of over 75% in size
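AlphaScreen detection with an anti-monomethyl H3K9 antibody quantified product after a 2 h room-temperature reaction containing 500 nM biotinylated H3K9 peptide, 20 µM SAM and 20 nM enzyme, which had been preincubated 15 min with compound.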
GLS inh – glutaminase GLS (human) inhibition. O94925. GLS enzymatic activity, qHTS titration. Potency, µM (top dose mostly 45.5 µM), without a hit: at the top dose activity change, negative = inhibition, most hits filed as inhibitors. 410,000 compounds, 0.21% hits. AID 624170; further: on the % scale 0 is the no-effect control and ±100 the full control effect
Target sequence (O94925 whole entry, looked up): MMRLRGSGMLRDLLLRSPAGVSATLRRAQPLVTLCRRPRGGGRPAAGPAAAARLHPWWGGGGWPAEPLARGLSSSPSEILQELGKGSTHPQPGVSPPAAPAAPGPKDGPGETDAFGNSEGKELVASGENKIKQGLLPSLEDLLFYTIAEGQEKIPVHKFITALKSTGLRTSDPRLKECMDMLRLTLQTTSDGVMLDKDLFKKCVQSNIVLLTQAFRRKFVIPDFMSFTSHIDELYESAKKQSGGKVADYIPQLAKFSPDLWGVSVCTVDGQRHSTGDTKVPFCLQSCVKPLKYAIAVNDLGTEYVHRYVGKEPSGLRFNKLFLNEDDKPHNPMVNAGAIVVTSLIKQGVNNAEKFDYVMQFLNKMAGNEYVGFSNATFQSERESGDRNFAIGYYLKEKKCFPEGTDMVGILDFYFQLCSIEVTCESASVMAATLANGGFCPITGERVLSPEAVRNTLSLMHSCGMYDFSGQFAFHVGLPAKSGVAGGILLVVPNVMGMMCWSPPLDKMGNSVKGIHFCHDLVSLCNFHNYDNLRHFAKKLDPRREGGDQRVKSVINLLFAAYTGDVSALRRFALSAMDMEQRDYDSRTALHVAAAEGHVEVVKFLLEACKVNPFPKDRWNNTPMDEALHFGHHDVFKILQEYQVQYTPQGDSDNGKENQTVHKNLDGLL
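hKGA in 45 mM KH2PO4 (pH 8.2), 0.02% Tween-20 with compound, then 1mM L-Glutamine (stock as added) plus glutamate oxidase/HRP/Amplex red coupling mix. Fluorescence read initially and after 30 min at RT; signal change reflects glutamate formation.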
JMJD2A Tudor – JMJD2A Tudor domain (human) inhibition. O75164. AlphaScreen JMJD2A-Tudor / H3K4me3 peptide binding. Potency, µM (top dose mostly 114 µM), inactives show at the highest dose activity change, negative = inhibition, actives largely listed as inhibitors. 390,000 compounds, 4.4% hits. AID 504339; further: on the % scale 0 is the no-effect control and ±100 the full control effect; nearly all actives have a fitted effect of over 50% in size
HP1b binding inh – HP1-beta chromodomain-methylated histone interaction inhibition; AlphaScreen HP1-beta / biotin-H3K9me3 peptide binding; Potency, µM (top dose mostly 114 µM), for inactives: at the top dose activity change, negative = inhibition, hits mostly inhibitors; 390,000 compounds, 0.56% hits; AID 540317; further: nearly all actives have a fitted effect of over 70% in size
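HP1-beta protein (50 nM final) preincubated 30 min at room temperature with biotinylated H3(1-18)K9me3 peptide (50 nM) in PBS pH 7.4, 0.01% Tween-20, then compound added for 30 min. AlphaScreen streptavidin donor/nickel chelate acceptor beads (10 ug/mL final), 30 min dark, luminescence read.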
Numbers without * were called inactive; ? = inconclusive; / = no result shown; [ ] = dose if it differs, or a comment. The call rests on the fitted dose curve; in most records, active means well fitted curve in the direction sought with a large enough effect; inconclusive means small, poorly fitted or top-dose-only effect, or another doubt; inactive means no such curve, though single readings can be large; an effect the other way counts as inactive or inconclusive. Potency means the concentration at half of the fitted maximal effect.

SMILES | L3MBTL1 block | BAZ2B inh | G9a block | GLS inh | JMJD2A Tudor | HP1b binding inh
CCc1ccc(-c2ccc(C(=O)O)cc2)nc1 | 12% | 8% | -6%[59 µM] | 11% | -14% | 12%
COc1ccc2[nH]cc(CCNc3nc(-c4cccnc4)nc4ccccc34)c2c1 | / | / | -3%[0.501 µM] | / | / | /
CCS(=O)(=O)N1CCc2cc(C(=O)NC(C)c3ccccc3)ccc21 (stereo not given) | / | -31% | -50%[59 µM] | -13% | -25% | 23%
CCOc1ccc(OCCn2c(=S)[nH]c3ccccc32)cc1 | -10% | 50µM* | 7.1µM* | -7% | ? | ?
CCCCN(CC)CCNC(=O)C1CCCN(c2ncnc3onc(C)c23)C1 (stereo not given) | / | 8%[57.1 µM] | -26%[59 µM] | 11% | -1% | 29%
CC(C)Sc1nnc(NC(=O)c2ccco2)s1 | / | -24% | 25µM* | 1% | -7% | 52%
CCN(CC)CCOC(=O)c1ccc(NC(=O)c2cc3cccc(OC)c3oc2=O)cc1 | / | -13% | ? | -3% | -28% | 12%
N/C(=N\OC(=O)N1c2ccccc2Sc2ccccc21)c1ccccc1 | -7% | ? | 45µM* | 18% | ? | 11%
CCN(CC)c1cc(Cl)c2nonc2c1N | ? | ? | 32µM* | ? | ? | ?
CCOC(=O)c1cccc(NC(=O)N2Cc3ccccc3Oc3ncccc32)c1 | / | -18% | 5%[59 µM] | 0% | -15% | 36%
Cc1ccsc1-c1n[nH]c(=S)n1C1CCCCC1 | -3% | -8% | 1.6µM* | 5% | 35µM* | ?
Cc1nnc(CN(C)C(=O)CC2C(=O)NCCN2Cc2ccccc2C)o1 (stereo not given) | / | -19% | 35µM* | 16% | -7% | 44%
CCCN(CCC)S(=O)(=O)c1ccc(N2CCCCS2(=O)=O)cc1 | / | -3% | -2%[59 µM] | -15% | -7% | 21%
NS(=O)(=O)c1ccc(NC(=O)CN2C(=O)c3ccccc3C2=O)cc1 | / | -22% | 13% | -11% | -7% | 50%
COc1ccc(Nc2ncnc3c2nc2n3CCCCC2)cc1 | / | -3% | -22%[59 µM] | 8% | -11% | 42%
CCN(CC)C(=O)Cn1c(=O)n(-c2ccc(Cl)c(Cl)c2)c(=O)c2c(C)c(C(=O)N(CC)CC)sc21 | / | -2% | -2%[59 µM] | -5% | -13% | -5%
COc1cc(C(C)=O)ccc1OCC(O)CN1CCN(c2ccccn2)CC1 (stereo not given) | -4% | -6% | 20%[59 µM] | 0% | -23% | 25%
COCC(C)NC(=O)CSc1nc2ccccc2n1CCc1ccccc1 (stereo not given) | 31% | 35% | 71µM* | -2% | -3% | 28%
Cc1ccc2c(c1)N(C(=O)c1ccco1)C(C)(C)c1ssc(=S)c1-2 | / | 10µM* | 11µM* | -11% | 14µM* | ?
CCOc1cccc(-c2c(C(=O)N/N=C(\C)c3ccccn3)nnn2-c2nonc2N)c1 | / | 13µM* | / | 35% | 25µM* | 12%[57 µM]
CCOc1ccc(NC(=O)CN(C)S(=O)(=O)c2ccc3[nH]c4c(c3c2)CCCC4)cc1 | / | ? | 10µM* | 1% | ? | -37%
Oc1ccc(/C=N/Nc2ccc(Cl)nn2)c(O)c1O | / | 10µM* | ? | ? | 11µM* | ?
CCC(=O)C1=C(c2ccc(F)cc2)N(C(=O)CC)n2cnnc2S1 | / | -2% | ? | -8% | 3% | 103%
COc1cc(SC)ccc1C(=O)N1CCN(Cc2ccc3c(c2)OCO3)CC1 | 1% | -12% | -21% | 0% | -14% | 19%
CN(C)c1ccc(NC(=O)CSc2nc(N)c(C(=O)Nc3ccc(N(C)C)cc3)s2)cc1 | ? | 20µM* | ? | 58% | ? | ?
SMILES | L3MBTL1 block | BAZ2B inh | G9a block | GLS inh | JMJD2A Tudor | HP1b binding inh
CN(Cc1ccon1)C(=O)CC1C(=O)NCCN1Cc1ccccc1C(F)(F)F (stereo not given) | / | 3% | 0%[12.7 µM] | 2% | -18% | 37%
CC1=CC(C)(C)Nc2ccc(OC(=O)CN3C(=O)c4ccccc4C3=O)cc21 | -25% | 18µM* | 35µM* | -16% | ? | ?
COc1ccc2c(c1)c1c(c(=O)n(Cc3ccccc3)c(=O)n1CC(=O)Nc1ccc(C)cc1C)n2C | / | -1% | 6%[59 µM] | -1% | 18% | 36%
CCOc1ccc2nc3c(cc2c1)CN(CCCO)C(=NCCOC)S3 | 7% | -5% | 32µM* | 4% | -11%[11.4 µM] | -17%
Cc1cccc(NC(=O)c2sc3nc(N4CCOCC4)c4c(c3c2N)CC(C)(C)OC4)c1 | / | -3% | -41%[59 µM] | -10% | -13% | 32%
COc1ccc(N=C2C(=Nc3ccc(OC)cc3)N(c3ccccc3)C(=S)N2C(=O)c2ccc(Cl)cc2)cc1 | -16% | ? | 7.1µM* | / | ? | ?
CCOc1ccc(N=C2Sc3nc4ccc(C)cc4cc3CN2CCOC)cc1 | / | ? | ? | -3% | -18% | 12%
Cc1c(N=C/C=C2/N(C)c3ccccc3C2(C)C)c(=O)n(-c2ccccc2)n1C | -6% | 0% | -13%[59 µM] | 25% | -12% | 25%
CC1=C(C(=O)OCC2CCCCC2)C(c2ccc(Cl)cc2)CC(=O)N1 (stereo not given) | / | -12% | -3%[59 µM] | 4% | -16% | 10%
O=C(NCCCc1ccccc1)c1cccc(NC(=O)C2CC2)c1 | / | / | / | -2% | -27% | 17%
CC(=O)N1CN(CCCn2ccnc2)Cc2c1sc1c2CCCC1 | -6% | ? | -8%[2.33 µM] | 0% | -20%[11.4 µM] | 40%
O=[N+]([O-])c1ccc(N/N=C\c2cccn2-c2ccccc2)nc1 | ? | ? | ? | 14% | 40µM* | ?
COc1ccccc1OCCn1c(SCC(=O)O)nc2ccccc21 | ? | ? | 40µM* | -12% | -46% | 15%
O=C(CSc1nccn1Cc1ccc(F)cc1)NCc1ccco1 | / | -6% | 2%[59 µM] | 1% | -9% | 24%[57 µM]
Cc1cc(C)cc(NC(=O)Cc2ccc(-n3cccc3)cc2)c1 | -13% | -9% | 20% | -4% | 11%[57.1 µM] | 28%
CC(=O)NCC(=O)OC(C)C(=O)Nc1ccc(C(C)=O)cc1 (stereo not given) | -2% | -3% | 20%[59 µM] | 2% | -20%[57.1 µM] | 57%
CC(C)NC(=O)COC(=O)/C=C/c1ccco1 | -24% | ? | -18%[59 µM] | -11% | -24% | 1%
Cc1ccc(C)c(NCc2n[nH]c(=S)n2-c2ccccc2)c1 | 6% | -2% | / | ? | ? | -5%
